Measurements taken from PubChem BioAssay AID371 (SRMLSC, 2006).
The campaign covered roughly 3,300 compounds. About 280 (8.5%) were called active. This is one part of a sample in which actives are shown more often than they occur. A number with no mark means an inactive call.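 How the source made its calls: active means mean growth inhibition over the two runs of 50% or more; inactive means mean growth inhibition under 50%.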

Assay: A549 NSCLC cell proliferation inhibitors – ATP luminescence, human non-small cell lung line, primary screen (AID 371);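 further: compound exposure lasted 72 h before the ATP read; 0% = untreated cell signal and 100% = no luminescence left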
Settings: at 10 µM, stronger effect = higher value

**Q.** With `CCOC(=O)CSC1=C(C#N)C(=O)NC2(CCCCC2)S1` as the molecule, how does the growth inhibition read?
**A.** -4.21%

**Q.** Which growth inhibition does the source give for `COC(=O)c1cc2c(=O)n3cccc(C)c3nc2n(Cc2cccnc2)c1=N` here?
**A.** 2.48%

**Q.** For `O=C(CSc1nc2ccccc2c(=O)n1CC1CCCCC1)N1CCOCC1`, which growth inhibition is on record?
**A.** 19.6%

**Q.** With `COC(=O)CN(c1nc(C)cc(OC)n1)S(=O)(=O)c1ccccc1` as the molecule, how does the growth inhibition read?
**A.** 12.9%

**Q.** For `Cc1nc(-c2c(-c3ccc(O)cc3O)noc2C(F)(F)F)cs1`, which growth inhibition is on record?
**A.** 41.5%

**Q.** For `Cc1cc(-c2cc(-c3ccc(Cl)cc3)nc(N)c2C#N)co1`, which growth inhibition is on record?
**A.** 30.1%

**Q.** With `CC(=O)Oc1cccc2c1C(=O)c1c(OC(C)=O)cc(C(=O)O)cc1C2=O` as the molecule, how does the growth inhibition read?
**A.** 57.8% (active)

**Q.** With `COc1cccc2c1C(=O)c1c(O)c3c(c(O)c1C2=O)C[C@@](O)(C(C)=O)C[C@@H]3O[C@H]1C[C@H](N)[C@H](O)[C@H](C)O1` as the molecule, how does the growth inhibition read?
**A.** 94.4% (active)

**Q.** With `Cc1nnc(N2CCOCC2)c2ccccc12` as the molecule, how does the growth inhibition read?
**A.** -0.2%

**Q.** With `COc1ccc(N2CCN(C3CC(=O)NC3=O)CC2)cc1` (configuration not stated) as the molecule, how does the growth inhibition read?
**A.** 1.16%

**Q.** For `CCSc1nnc(NC(=O)C(C)(C(F)(F)F)C(F)(F)F)s1`, which growth inhibition is on record?
**A.** 61.8% (active)

**Q.** With `CCN(CC)CCCN1C(=O)C(=O)/C(=C(/O)c2ccc3c(c2)CC(C)O3)C1c1cccnc1` (configuration not stated) as the molecule, how does the growth inhibition read?
**A.** 1.89%

**Q.** For `CN(CCNC(=O)c1ccc(/C=N/O)nc1)Cc1ccccc1`, which growth inhibition is on record?
**A.** -0.01%

**Q.** Which growth inhibition does the source give for `Cc1ccc2[nH]c3c(NCCN4CCOCC4)ncnc3c2c1` here?
**A.** 18%

**Q.** With `c1ccc2c(N3CCCCC3)nc(N3CCCCC3)nc2c1` as the molecule, how does the growth inhibition read?
**A.** 25.8%

**Q.** For `Cc1cccc(OCc2nc(C)cc(=O)[nH]2)c1`, which growth inhibition is on record?
**A.** 1.95%

**Q.** With `N#Cc1nc(-c2cccs2)oc1NCc1ccc2c(c1)OCO2` as the molecule, how does the growth inhibition read?
**A.** 51.8% (active)

**Q.** With `CC(=O)Oc1ccccc1C1OC(=O)c2ccccc2N1C(C)=O` (configuration not stated) as the molecule, how does the growth inhibition read?
**A.** 4.51%

**Q.** Which growth inhibition does the source give for `Cc1ccc(-n2ncc3c(N4CCN(c5ccccc5)CC4)ncnc32)c(C)c1` here?
**A.** 32.8%

**Q.** For `CCN(CC)CCN1C(=O)C(=O)/C(=C(/O)c2ccc(F)cc2)C1c1ccncc1` (configuration not stated), which growth inhibition is on record?
**A.** -7.83%

**Q.** With `COc1cccc2c1C(=O)c1c(O)c3c(c(O)c1C2=O)C[C@@](O)(C(=O)CO)C[C@@H]3O[C@H]1C[C@H](N)[C@H](O)[C@H](C)O1` as the molecule, how does the growth inhibition read?
**A.** 82.1% (active)

**Q.** Which growth inhibition does the source give for `Cc1oc2cc(O)ccc2c(=O)c1-c1cnn(-c2ccccc2)c1` here?
**A.** 28.4%

**Q.** With `NC(=O)c1ccccc1OCCOCCOCCOc1ccccc1C(N)=O` as the molecule, how does the growth inhibition read?
**A.** 4.77%

**Q.** Which growth inhibition does the source give for `CSc1nnc2n(C3CCCCC3)c(=O)c3c4c(sc3n12)CCCC4` here?
**A.** 6.35%

**Q.** For `COc1ccc2[nH]c(C)c(C(=O)CN3CCN(C(=O)c4ccco4)CC3)c2c1`, which growth inhibition is on record?
**A.** 7.48%

**Q.** With `CC12CCC(=O)N1c1c(sc3nc(N4CCOCC4)c4c(c13)CCCC4)C(=O)N2` (configuration not stated) as the molecule, how does the growth inhibition read?
**A.** 4.33%

**Q.** For `O=C1c2ccccc2C(=O)N1CC1c2ccccc2CCN1C(=O)N1CCOCC1` (configuration not stated), which growth inhibition is on record?
**A.** 5.08%

**Q.** Which growth inhibition does the source give for `CCCCCCn1c(C(C)O)nc2ccccc21` (configuration not stated) here?
**A.** 15.7%

**Q.** With `Cn1c(=O)c2c(nc(Oc3ccc4c(c3)OCO4)n2Cc2ccc(F)cc2)n(C)c1=O` as the molecule, how does the growth inhibition read?
**A.** 17.7%

**Q.** With `CCCCC(=O)O[C@H]1CC[C@H]2[C@@H]3CCc4cc(O)ccc4[C@H]3CC[C@]12C` as the molecule, how does the growth inhibition read?
**A.** 92.3% (active)

**Q.** Which growth inhibition does the source give for `CCCc1[nH]n(-c2nc3ccccc3s2)c(=O)c1C=NCCN1CCOCC1` here?
**A.** 3.16%

**Q.** For `CCSC(SCC)[C@H](O)[C@@H](O)[C@H](O)[C@H](O)CO`, which growth inhibition is on record?
**A.** -2.15%

**Q.** Which growth inhibition does the source give for `COc1cccc(C2=CC(c3ccccc3)n3ncnc3N2)c1` (configuration not stated) here?
**A.** 11.9%

**Q.** Which growth inhibition does the source give for `Cc1cc(C)n(C(=O)CSc2nc3ccccc3o2)n1` here?
**A.** -7.75%

**Q.** For `C=CCc1cccc(/C=N/n2cnnc2)c1O`, which growth inhibition is on record?
**A.** 2.3%

**Q.** For `CCN(CC)c1ccc(-c2nn3c(-c4cccnc4)nnc3s2)cc1`, which growth inhibition is on record?
**A.** 80.9% (active)

**Q.** Which growth inhibition does the source give for `C=CCn1c(SCC#N)nc2c(c1=O)C(C)(C)Cc1ccccc1-2` here?
**A.** 28.8%

**Q.** With `COc1ccccc1C(CC(=O)Nc1nccs1)c1ccco1` (configuration not stated) as the molecule, how does the growth inhibition read?
**A.** 11.7%

**Q.** For `CC(C)CC(=O)Nc1ccccc1N1CCCC1`, which growth inhibition is on record?
**A.** 3.4%

**Q.** With `Cc1nnc(SCC(=O)N2CCC(C(N)=O)CC2)s1` as the molecule, how does the growth inhibition read?
**A.** -21.6%

**Q.** Which growth inhibition does the source give for `CCOC(=O)c1c(CNCCN(CC)CC)n(C)c2cc(Br)c(OC)cc12` here?
**A.** 33.7%

**Q.** With `O=S(=O)(c1ccccc1)N1CCC(N2CCCCCC2)CC1` as the molecule, how does the growth inhibition read?
**A.** 11.3%

**Q.** For `O=c1cc(N2CCCCC2)nc2n1CCCS2`, which growth inhibition is on record?
**A.** 8.96%

**Q.** For `Cc1[nH]nc2c1C(CCc1ccccc1)C(C#N)=C(N)O2` (configuration not stated), which growth inhibition is on record?
**A.** 0.1%

**Q.** Which growth inhibition does the source give for `c1csc(-c2nn3c(C4CCCCC4)nnc3s2)c1` here?
**A.** 7.39%

**Q.** With `NC(=O)CSc1nnc2n(-c3ccccc3)c(=O)c3c4c(sc3n12)CCCCC4` as the molecule, how does the growth inhibition read?
**A.** 46%

**Q.** With `O=c1[nH]c2ccccc2n1CCCN1CCN(C(c2ccccc2)c2ccccc2)CC1` as the molecule, how does the growth inhibition read?
**A.** 90.4% (active)

**Q.** For `CNS(=O)(=O)c1cccc2nsnc12`, which growth inhibition is on record?
**A.** -11.4%

**Q.** With `CN1CCN(c2ncnc3c2[nH]c2ccc(F)cc23)CC1` as the molecule, how does the growth inhibition read?
**A.** 18.6%

**Q.** With `CCOC(=O)c1c(C)[nH]sc1=S` as the molecule, how does the growth inhibition read?
**A.** 3.75%

**Q.** For `COc1cc(Cn2ccnc2)c(OC)cc1Cn1ccnc1`, which growth inhibition is on record?
**A.** 1%

**Q.** With `COc1ccc(N2CC(=O)N(c3ccc(OC)c(OC)c3)CC2=O)cc1OC` as the molecule, how does the growth inhibition read?
**A.** -2.72%

**Q.** Which growth inhibition does the source give for `CCC1CCCCN1c1nc(-c2cccc(OC)c2O)nc2ccccc12` (configuration not stated) here?
**A.** 45%

**Q.** For `CC(C)(C)c1cc(-c2ccco2)c(C#N)c(SCC#N)n1`, which growth inhibition is on record?
**A.** 5.39%

**Q.** With `Clc1ccc2[nH]c3c(NCCCN4CCOCC4)ncnc3c2c1` as the molecule, how does the growth inhibition read?
**A.** 89.9% (active)

**Q.** For `CCCCc1[nH]c(=O)c(C#N)c2c1CSC(C)(C)C2`, which growth inhibition is on record?
**A.** 7.58%

**Q.** Which growth inhibition does the source give for `COc1ccc(C(=O)Cn2c(N3CCCCC3)nc3c2c(=O)n(C)c(=O)n3C)cc1OC` here?
**A.** 8.72%

**Q.** For `CSc1nc2[nH]c3c(c2c2ncnn12)CCCC3`, which growth inhibition is on record?
**A.** 38.4%

**Q.** For `CCC1SC(N)=NC1=O` (configuration not stated), which growth inhibition is on record?
**A.** 2.26%

**Q.** For `CCOC(=O)c1[nH]c2ccc(OC)cc2c1NC(=O)CCN1CCCC(C)C1` (configuration not stated), which growth inhibition is on record?
**A.** 6.76%

**Q.** Which growth inhibition does the source give for `Oc1ccccc1-c1nc(NCCN2CCOCC2)c2ccccc2n1` here?
**A.** 88.2% (active)

**Q.** Which growth inhibition does the source give for `O=CN1CCN(C(=O)CN2C(=O)c3ccccc3C2=O)CC1` here?
**A.** -3.2%
